# Assay results taken from US20130210151, “ENDONUCLEASE FOR GENOME EDITING” (University of Western Ontario, published 2013).
# Molecular target: TevN201-ZFE-6xHis (I-TevI 1-201 fused to ryA zinc finger) (synthetic (bacteriophage T4 I-TevI …))
# Experiment: cleavage_in_vitro; 10 mM MgCl2, 100 mM NaCl, pH 8.0, 37 C
# Details: tags: C-terminal 6xHis; dsDNA, one strand shown
# Procedure: Single time-point cleavage assays to determine the EC_{0.5max} of N201 Tev-ZFE were performed in buffer containing 20 mM Tris-HCl pH 8.0, 100 mM NaCl, 10 mM MgCl₂, 5% glycerol, 1 mM DTI and 10 nM pTZHS1.33. Reactions were incubated for 3 minutes at 37° C., stopped with 5 μl stop solution (100 mM EDTA, 40% glycerol, and bromophenol blue), and electrophoresed on a 1% agarose gel prior to staining with ethiduium bromide and analysis on an AlphaImager™3400 (Alpha Innotech). The EC_{0.5max} was determined by fitting the data to the equation
# Cleavage assays were performed with wild type and mutant substrates and increasing concentrations of TevN201-ZFE to determine the amount of protein required for half-maximal cleavage (EC_{0.5max}). […] The greater substrate discrimination observed in the genetic assay likely reflects lower in vivo protein concentrations than those used for in vitro cleavage assays. […] Although the BmoN221-ZFE substrate specificity was not tested extensively, it was shown that the chimeric endonuclease cleaved the Bmo-ryA substrate plasmid, but not the target-less control plasmid.
row,Sequence,binding signal
1,CTAGACAACACTCAGTAGATGTTTTCTTGGGTCTACCGTCCCACGCCGCATG,~4.7 fold higher EC0.5max vs TZ1.33
2,CTAGAAAACACTCAGTAGATGTTTTCTTGGGTCTACCGTCCCACGCCGCATG,~60 fold higher EC0.5max vs TZ1.33
